The record followed here is the supplement of paper PMC9446081.

Structures are written as SMILES. The whole screen tested about 39,000 compounds, of which about 220 (0.56%) showed activity. The list comes from a sample in which actives are over-represented; it also holds similar structures and randomly drawn compounds. Unmarked numbers belong to inactive results.
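Note: Wild-type cells incubated without shaking, value is the mean of two biological replicates.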

The test has as its system Escherichia coli K-12 BW25113. The test can be described thus: relative growth (OD600 normalised to plate interquartile mean) (fraction); higher = less growth inhibition, active = 0.2 or less. The settings on record: 50 µM; LB; incubation time: overnight (16-24 h).
Take `C[C@@H]1CCCCO[C@@H](CN(C)C(=O)Nc2ccc(C(F)(F)F)cc2)[C@H](C)CN([C@H](C)CO)C(=O)c2cc(NS(=O)(=O)c3cccs3)ccc2O1`: the relative growth was 1.03.

Take `CC[C@H]1OC(=O)[C@H](C)[C@@H](O[C@H]2C[C@@](C)(OC)[C@@H](O)[C@H](C)O2)[C@H](C)[C@@H](O[C@@H]2O[C@H](C)C[C@H](N(C)C)[C@H]2O)[C@](C)(O)C[C@@H](C)CN(C)[C@H](C)[C@@H](O)[C@]1(C)O`: the relative growth is 0.0562 (active).

Consider `O=C(Cn1cnnn1)NC1C(=O)N2C(C(=O)O)=C(CSc3nncs3)CSC12` (stereo not drawn), for which the relative growth is 0.0457 (active).

For `CCCCCCCCCCCCC[N+](C)(C)Cc1ccccc1.O.[Cl-]`, the relative growth was 0.0544 (active).

As to `COc1ccc(S(=O)(=O)N(C)C[C@H]2Oc3cc(C#CC4CCCC4)ccc3S(=O)(=O)N([C@@H](C)CO)C[C@H]2C)cc1`, the relative growth was 1.04.

With `CCn1cc(C(=O)O)c(=O)c2cc(F)c(N3CCNCC3)nc21`, the relative growth was 0.049 (active).

As for `Nc1ncn([C@@H]2O[C@H](CO)[C@@H](O)[C@H]2O)c(=O)n1`, the relative growth was 0.458.

As for `C[C@H](NC(=O)C[C@H]1C=C[C@@H](NC(=O)CN2CCOCC2)[C@H](CO)O1)c1ccccc1`, the relative growth was 1.

For `NC[C@H]1O[C@H](O[C@H]2[C@H](O)[C@@H](O[C@H]3O[C@H](CO)[C@@H](O)[C@H](N)[C@H]3O)[C@H](N)C[C@@H]2N)[C@H](N)[C@@H](O)[C@@H]1O`, the relative growth was 0.0328 (active).

With `C[C@H](CO)N1C[C@H](C)[C@H](CN(C)S(=O)(=O)c2ccccc2F)Oc2ncc(C#Cc3ccccc3F)cc2C1=O`, the relative growth was 0.997.

In the case of `CC1(C)SC2C(NC(=O)COc3ccccc3)C(=O)N2C1C(=O)[O-].[K+]` (stereo not drawn), the relative growth is 0.598.

As for `C[C@H](CO)N1C[C@H](C)[C@@H](CN(C)S(=O)(=O)c2cn(C)cn2)Oc2ccc(NC(=O)Nc3ccc(F)cc3)cc2CC1=O`, the relative growth is 0.986.

For `Cc1noc(C)c1S(=O)(=O)Nc1ccc2c(c1)CC(=O)N([C@H](C)CO)C[C@@H](C)[C@H](CN(C)Cc1ccncc1)O2`, the relative growth is 0.995.

On to `Cc1ccc(S(=O)(=O)Nc2ccc3c(c2)C(=O)N([C@H](C)CO)C[C@H](C)[C@@H](CN(C)C(=O)C2CCCCC2)OCCCC[C@H](C)O3)cc1`, for which the relative growth was 0.998.

Turning to `Nc1ncn([C@@H]2C[C@H](O)[C@@H](CO)O2)c(=O)n1`, the relative growth was 0.907.

With `C[C@H](NC(=O)C[C@H]1C=C[C@H](NC(=O)CN2CCOCC2)[C@@H](CO)O1)c1ccccc1`, the relative growth is 0.983.

With `CS(=O)(=O)Nc1cccc(C2=NN(c3nc(-c4ccccc4)c4cc(Cl)ccc4n3)[C@H](c3ccco3)C2)c1`, the relative growth was 1.

Regarding `CCCN(C)C[C@@H]1OCCCC[C@@H](C)Oc2ccc(NC(=O)Nc3ccccc3)cc2C(=O)N([C@H](C)CO)C[C@@H]1C`, the relative growth was 1.01.

Consider `N#CC1C(=O)NC(=O)N=C1Nc1ccccc1` (stereo not drawn), for which the relative growth is 0.981.

For the molecule `C[C@H]1CCCCO[C@@H](CN(C)C(=O)NC2CCCCC2)[C@@H](C)CN([C@@H](C)CO)C(=O)c2cc(NC(=O)c3ccccc3)ccc2O1`, the relative growth is 1.03.

Take `O=C(C[C@@H]1C[C@@H]2c3cc(NS(=O)(=O)c4ccc(F)cc4)ccc3O[C@@H]2[C@H](CO)O1)NC1CCCC1`: the relative growth was 0.992.

In the case of `O=C(CN1CCOCC1)N/N=C/c1ccc([N+](=O)[O-])o1`, the relative growth is 0.801.

In the case of `C[C@H]1CN([C@@H](C)CO)C(=O)CCCn2nncc2CO[C@@H]1CN(C)Cc1cccc2c1OCCCO2`, the relative growth is 0.992.

Take `C[C@@H]1CN([C@@H](C)CO)C(=O)Cc2cc(NC(=O)Cn3cnnn3)ccc2O[C@H]1CN(C)C(=O)Nc1ccc(C(F)(F)F)cc1`: the relative growth is 0.993.

For the molecule `C[C@H](CO)N1C[C@H](C)[C@@H](CN(C)Cc2ccc3c(c2)OCO3)Oc2ccc(NC(=O)CCCN(C)C)cc2CC1=O`, the relative growth is 0.975.

As for `CN[C@@H]1[C@H](O[C@H]2[C@H](O[C@@H]3[C@@H](O)[C@H](O)[C@@H](NC(=N)N)[C@H](O)[C@H]3NC(=N)N)O[C@@H](C)[C@]2(O)C=O)O[C@@H](CO)[C@H](O)[C@H]1O`, the relative growth was 0.972.

In the case of `Cn1c(=O)cnn(CCCCN2CCN(c3ncccn3)CC2)c1=O`, the relative growth is 0.987.

With `CO[C@@]1(NC(=O)[C@@H](C(=O)O)c2ccc(O)cc2)C(=O)N2C(C(=O)O)=C(CSc3nnnn3C)CO[C@@H]21`, the relative growth is 0.983.

For `CO[C@@H]1CN(C)C(=O)c2cc(NS(=O)(=O)c3cn(C)cn3)ccc2OC[C@@H](C)N(Cc2cccc(F)c2)C[C@@H]1C`, the relative growth is 1.02.

Consider `C[C@H](CO)N1C[C@H](C)[C@H](CN(C)S(=O)(=O)c2ccccc2)Oc2ccc(NC(=O)C3CC3)cc2CC1=O`, for which the relative growth was 1.

Take `COc1ccc([Si](C)(C)[C@@H]2[C@@H](CC(=O)N3CCC[C@H]3CO)O[C@]3(C(=O)N(Cc4cccc(N5CCCCC5=O)c4)c4ccccc43)[C@H]2C)cc1`: the relative growth was 1.02.

Take `CC(C)NC(=O)N[C@H]1CC[C@H](CCN)O[C@@H]1CO`: the relative growth is 0.987.

In the case of `CCC=C(C(=O)NC1C(=O)N2C(C(=O)OCOC(=O)C(C)(C)C)=C(COC(N)=O)CSC12)c1csc(N)n1.Cl` (stereo not drawn), the relative growth was 0.0724 (active).

On to `Oc1ccccc1/N=C/c1ccncc1`, for which the relative growth is 0.953.

On to `CCc1cn([C@H]2C[C@@H](O)[C@@H](CO)O2)c(=O)[nH]c1=O`, for which the relative growth is 0.827.

Regarding `Oc1c(Cl)cc(Cl)c2cccnc12`, the relative growth was 0.111 (active).

As for `COc1ccc(C2=C(NC(=O)c3ccc(OC)cc3-c3cccc(OC)c3)C(=O)c3ccccc3C2=O)cc1`, the relative growth was 1.01.

Consider `C[C@H]1CN([C@@H](C)CO)C(=O)Cc2cc(NC(=O)NC3CCCCC3)ccc2O[C@H]1CN(C)Cc1ccc(Oc2ccccc2)cc1`, for which the relative growth was 1.03.

Regarding `CN(C)c1cc(NC(=O)CNC(C)(C)C)c(O)c2c1CC1CC3C(N(C)C)C(O)=C(C(N)=O)C(=O)C3(O)C(O)=C1C2=O` (stereo not drawn), the relative growth is 1.06.

Take `CCCCCCCCCCCCCCCC(=O)OC[C@H](NC(=O)C(Cl)Cl)[C@H](O)c1ccc([N+](=O)[O-])cc1`: the relative growth was 0.604.

With `CC(C)(C)OC(=O)N1CCC(N)CC1`, the relative growth was 0.98.

As for `C[C@H](CO)N1C[C@H](C)[C@@H](CN(C)Cc2ccc(C(=O)O)cc2)OCCCC[C@H](C)Oc2ccc(NS(=O)(=O)c3ccc(F)cc3)cc2C1=O`, the relative growth was 0.967.

As for `CCc1c(C)[nH]c(=S)c(C#N)c1C`, the relative growth was 1.01.
